Molecules are shown by their SMILES. Unmarked numbers belong to inactive results. Inconclusive results are not listed. Calls of active or inactive are those of the source. Unless noted, calls come from the whole dose curve.

Experiment [1] in a line: qHTS assay to identify small molecule antagonists of the estrogen receptor beta (ER-beta) signaling pathway - cell viability counter screen (AID 1259382; active = well fitted curve in the direction sought with a large enough effect in the repeat runs; an effect the other way counts as inactive or inconclusive;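 note: HEK293T cells carrying ER-beta-UAS-bla reporter stimulated with estradiol; series mostly up to about 92 µM; nearly all actives have a fitted effect of over 55% in size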). In a few lines:
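Luminescent ATP read-out (CellTiter-Glo, 30 min, RT) taken in the same wells as the bla reporter assay. HEK293T ER-beta-UAS-bla cells in 2% charcoal-stripped FBS were exposed to compounds with 1nM E2 for 16 hr at 37C.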
(In general: In qHTS, concentration-response curves come from the screen itself.)

For experiment [2], the target named is Estrogen receptor (Homo sapiens) (UniProt P03372). The experiment in a line: qHTS assay to identify small molecule agonists of the estrogen receptor alpha (ER-alpha) signaling pathway in the presence of an antagonist (AID 1259383). Note: top concentration of the series differs between compounds; nearly all actives have a fitted effect of over 15% in size. In outline:
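Luciferase luminescence (ONE-Glo, 30min at room temperature) measured in VM7Luc4E2 cells after 22hr compound exposure at 15 concentrations, with 10.0nM ICI-182,780 final present; cells express endogenous ER-alpha and carry four EREs upstream of luciferase.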

Experiment [3] can be described thus: qHTS assay to identify small molecule agonists of the estrogen receptor alpha (ER-alpha) signaling pathway in the presence of an antagonist - cell viability counter screen (AID 1259386; active = well fitted curve in the direction sought with a large enough effect in the repeat runs; an effect the other way counts as inactive or inconclusive; note: nearly all actives have a fitted effect of over 30% in size; note: potency is the fitted concentration of half-maximal effect; for activity change, negative = cytotoxicity: series mostly up to about 92 µM). In outline: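 Read-out: CellTiter-Fluor fluorescence after 1hr reagent incubation, measured in the same wells as the luciferase readout. VM7Luc4E2 cells were exposed to 15 compound concentrations with 10.0nM ICI-182,780 for 22hr at 37C.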

Experiment [4] has as its target Progesterone receptor (Homo sapiens) (UniProt P06401). Description: qHTS assay to identify small molecule agonists of the progesterone receptor (PR) signaling pathway (AID 1346784). Note: nearly all actives have a fitted effect of over 30% in size. Note: potency is the fitted concentration of half-maximal effect. In a few lines: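 Agonist mode, quantitative HTS format in a HEK 293T line expressing a UAS-controlled beta-lactamase reporter; 16 hr compound exposure at 37C in 2% charcoal-stripped FBS, then LiveBLAzer B/G FRET fluorescence.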

Experiment [5] has the same target. The experiment in a line: qHTS assay to identify small molecule antagonists of the progesterone receptor (PR) signaling pathway (AID 1346795; active = well fitted inhibition curve with a large enough effect in the signal ratio in the repeat runs, not every such curve was filed as active; the % refers to the signal ratio). In outline: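 HEK293T PR-UAS-bla reporter cells in charcoal-stripped serum (2%) received compound after a 6 hr settling period, followed by R5020 agonist at 1 nM final; 16 hr incubation preceded the FRET substrate step and fluorescence measurement.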

The nature of experiment [6]: qHTS assay to identify small molecule antagonists of the progesterone receptor (PR) signaling pathway - cell viability counter screen (AID 1346798; active = well fitted curve in the direction sought with a large enough effect in the repeat runs; an effect the other way counts as inactive or inconclusive; note: nearly all actives have a fitted effect of over 50% in size; note: potency is the fitted concentration of half-maximal effect; for activity change, negative = cytotoxicity: series mostly up to about 92 µM). In outline:
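Same-well multiplex: after 16 hr at 37C with compound and R5020 stimulation, HEK293T cells carrying a UAS-bla reporter received LiveBLAzer substrate (2 hr RT), then CellTiter-Glo (30 min RT) for luminescent viability.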

A short description of experiment [7]: qHTS assay to identify small molecule agonists of the progesterone receptor (PR) signaling pathway - cell viability counter screen (AID 1346799). Note: nearly all actives have a fitted effect of over 45% in size. In outline: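 Counter screen for cytotoxicity: compound-treated PR-UAS-bla HEK293T cells (16 hr, 37C, 5% CO2) were assayed with CellTiter-Glo, luminescence measured after 30 min at room temperature.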
Experiment [8] is described as follows: qHTS assay to identify small molecule agonists or antagonists of the thyroid stimulating hormone receptor (TSHR) signaling pathway - wild type cell line counter screen (AID 1259384). In outline: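 Counter screen in untransfected Hek293: compounds (15-point titration, triplicate) plus phosphodiesterase inhibitor Ro20-1724 added after 18 h plating; 30 min RT. Intracellular cAMP via competitive d2/cryptate immunoassay, 1 h incubation.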

Experiment [9] deals with Thyrotropin receptor (Homo sapiens) (UniProt P16473). Description: qHTS assay to identify small molecule antagonists of the thyroid stimulating hormone receptor (TSHR) signaling pathway (AID 1259385). Note: nearly all actives have a fitted effect of over 20% in size. In a few lines: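 Antagonist mode: compound-treated TSHR-expressing HEK293 cells were stimulated with 1.5 ng/mL TSH (final) in presence of Ro20-1724 for 30 min at RT. HTRF cAMP detection after 1 h; each compound tested at 15 concentrations, triplicate.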
% is set by controls: 0 for no effect and ±100 for the full control effect.

Sequence of Progesterone receptor (Homo sapiens) (P06401 whole entry, looked up): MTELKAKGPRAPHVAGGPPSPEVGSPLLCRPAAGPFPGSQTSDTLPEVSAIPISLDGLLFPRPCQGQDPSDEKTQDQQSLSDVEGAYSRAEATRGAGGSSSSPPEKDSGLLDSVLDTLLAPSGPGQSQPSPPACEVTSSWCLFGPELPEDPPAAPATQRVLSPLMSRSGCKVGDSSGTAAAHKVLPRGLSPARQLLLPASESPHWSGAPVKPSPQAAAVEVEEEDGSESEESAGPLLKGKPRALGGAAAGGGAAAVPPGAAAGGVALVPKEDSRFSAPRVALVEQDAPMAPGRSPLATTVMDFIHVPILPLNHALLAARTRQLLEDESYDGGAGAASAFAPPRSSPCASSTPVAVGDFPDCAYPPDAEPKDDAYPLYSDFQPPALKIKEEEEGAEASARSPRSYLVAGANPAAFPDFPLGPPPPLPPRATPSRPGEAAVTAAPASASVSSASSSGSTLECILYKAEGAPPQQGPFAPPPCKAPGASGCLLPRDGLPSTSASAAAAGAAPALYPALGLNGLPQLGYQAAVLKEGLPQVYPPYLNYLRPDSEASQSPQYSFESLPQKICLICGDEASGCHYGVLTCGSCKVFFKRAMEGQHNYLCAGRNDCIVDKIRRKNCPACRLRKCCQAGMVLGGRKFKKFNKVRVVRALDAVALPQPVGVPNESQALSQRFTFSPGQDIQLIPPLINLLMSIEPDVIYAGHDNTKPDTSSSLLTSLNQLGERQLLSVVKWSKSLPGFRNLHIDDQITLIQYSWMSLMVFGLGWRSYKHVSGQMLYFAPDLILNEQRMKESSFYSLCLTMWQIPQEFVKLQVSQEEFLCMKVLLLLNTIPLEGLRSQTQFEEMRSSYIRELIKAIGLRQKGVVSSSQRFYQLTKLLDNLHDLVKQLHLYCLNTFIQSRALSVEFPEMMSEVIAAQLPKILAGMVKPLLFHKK
Sequence of Estrogen receptor (Homo sapiens) (P03372 whole entry, looked up): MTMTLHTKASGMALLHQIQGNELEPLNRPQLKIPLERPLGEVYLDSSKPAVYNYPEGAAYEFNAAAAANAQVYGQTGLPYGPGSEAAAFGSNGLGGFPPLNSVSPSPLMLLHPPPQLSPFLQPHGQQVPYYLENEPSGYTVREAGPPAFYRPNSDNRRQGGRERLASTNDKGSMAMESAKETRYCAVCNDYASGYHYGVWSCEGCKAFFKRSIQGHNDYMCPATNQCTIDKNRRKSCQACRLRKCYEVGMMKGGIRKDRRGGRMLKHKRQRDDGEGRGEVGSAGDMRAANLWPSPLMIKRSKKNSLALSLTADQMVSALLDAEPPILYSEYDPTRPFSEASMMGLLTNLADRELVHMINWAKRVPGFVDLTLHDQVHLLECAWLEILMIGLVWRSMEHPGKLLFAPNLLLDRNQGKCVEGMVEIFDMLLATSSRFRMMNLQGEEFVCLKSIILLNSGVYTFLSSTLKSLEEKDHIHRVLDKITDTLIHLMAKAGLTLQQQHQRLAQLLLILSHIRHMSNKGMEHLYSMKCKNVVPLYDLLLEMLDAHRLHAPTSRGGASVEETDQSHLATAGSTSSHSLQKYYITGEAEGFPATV
Sequence of Thyrotropin receptor (Homo sapiens) (P16473 whole entry, looked up): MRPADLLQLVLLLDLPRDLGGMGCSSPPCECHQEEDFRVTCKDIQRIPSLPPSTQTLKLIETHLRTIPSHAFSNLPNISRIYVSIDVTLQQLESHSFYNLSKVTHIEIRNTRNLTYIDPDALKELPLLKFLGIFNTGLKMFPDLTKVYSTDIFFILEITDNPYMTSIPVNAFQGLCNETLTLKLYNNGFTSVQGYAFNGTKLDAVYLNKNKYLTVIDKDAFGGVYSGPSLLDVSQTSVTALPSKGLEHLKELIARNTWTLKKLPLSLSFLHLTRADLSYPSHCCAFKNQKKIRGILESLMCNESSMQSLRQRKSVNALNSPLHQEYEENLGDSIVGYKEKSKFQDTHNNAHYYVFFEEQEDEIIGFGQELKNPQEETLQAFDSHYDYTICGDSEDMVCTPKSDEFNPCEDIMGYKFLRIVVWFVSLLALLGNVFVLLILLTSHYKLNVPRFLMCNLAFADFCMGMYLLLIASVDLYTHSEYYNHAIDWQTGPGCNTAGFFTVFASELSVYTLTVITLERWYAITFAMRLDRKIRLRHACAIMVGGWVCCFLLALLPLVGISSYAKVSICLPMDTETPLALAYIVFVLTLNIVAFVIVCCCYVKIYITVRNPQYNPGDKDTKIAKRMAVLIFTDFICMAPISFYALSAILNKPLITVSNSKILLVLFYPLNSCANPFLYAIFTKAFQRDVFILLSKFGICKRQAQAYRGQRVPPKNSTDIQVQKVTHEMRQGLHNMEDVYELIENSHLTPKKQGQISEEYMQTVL

For `C1=C\CC/C=C\CC/1`, the molecule was called inactive in experiment [1] and in [2]. Further, the Potency entry in experiment [3], in [4], in [5], in experiment [6] and in [7] was “inactive” each time.
On to `BrC/C=C/CBr`, for which the activity change, negative = cytotoxicity in experiment [1] was 3.59% [at 19 µM]; in experiment [3], 2.04% [at 19 µM]; in [6], 20.7% [at 18.9 µM]; in experiment [7] it was 0% [at 19 µM]. In addition, the cAMP activity change in experiment [8] was -5.59% [at 18.9 µM]. Besides, the activity change, negative = inhibition was -1.56% [at 19 µM] in experiment [9] and -3.92% [at 18.9 µM] in [5]. For the same molecule, the activation in experiment [4] was 1.6% [at 19 µM].
For `O=S1(=O)CCCC1`, the call in experiment [1] and in experiment [2] was inactive. The Potency entry in [3], in experiment [4] and in experiment [6] was “inactive” throughout.
Consider `CC(C)(C)NCCO`, for which the molecule was called inactive in experiment [1] and in experiment [2]. Moreover, the Potency result in [3] and in experiment [4] was “inactive” in each case. Further, the Potency in [6] was 30.6 µM (active).
For `O=S(=O)(O)c1cc(O)ccc1O`, the outcome in [1], in [8] and in experiment [9] was inactive. In addition, the Potency entry in experiment [3], in [4], in [5], in [6] and in experiment [7] was “inactive” each time.
For the molecule `C=C(C)C(=O)OC`, the outcome in experiment [1], in [8] and in [9] was inactive. The Potency entry in [3], in experiment [4], in [5] and in [7] was “inactive” in each case.
On to `CCCCC(C)C(=O)O` (centres undefined), for which the molecule was classed as inactive in [1], in [8] and in [9]. Moreover, the Potency result in experiment [3], in [4], in experiment [5], in [6] and in experiment [7] was “inactive” throughout.
Turning to `CCC(=O)OCCC(C)CCC=C(C)C` (centres undefined), the molecule was called inactive in experiment [1], in [8] and in experiment [9]. Moreover, the Potency result in [3], in experiment [4], in experiment [5] and in experiment [7] was “inactive” each time.
In the case of `COc1cc2c3cc1Oc1cc(ccc1O)C[C@@H]1c4c(cc(OC)c(O)c4Oc4ccc(cc4)C[C@@H]3N(C)CC2)CC[N+]1(C)C`, the result in [1], in [8] and in [9] was inactive. The Potency entry in experiment [3], in [4], in experiment [5], in experiment [6] and in [7] was “inactive” in each case.
On to `C/C=C(\C)C(=O)OCC/C=C\CC`, for which the call in [1], in experiment [8] and in experiment [9] was inactive. The Potency entry in [3], in experiment [4], in experiment [5] and in [7] was “inactive” each time.
On to `CO/N=C(/C(=O)N[C@@H]1C(=O)N2C(C(=O)O)=C(Cn3nnc(C)n3)CS[C@H]12)c1csc(N)n1`, for which the molecule was classed as inactive in [1], in [8] and in [9]. In addition, the Potency entry in [3], in experiment [4], in [5], in experiment [6] and in [7] was “inactive” in each case.
Regarding `CC(C)c1ccccc1O`, the molecule was classed as inactive in [1], in experiment [8] and in experiment [9]. Besides, the Potency result in experiment [3], in experiment [4], in [5], in experiment [6] and in [7] was “inactive” throughout.
Regarding `O=CO`, the activity change, negative = cytotoxicity was 7.25% [at 8.39 µM] in [1], -5.19% [at 8.39 µM] in experiment [3] and 21.2% [at 8.39 µM] in experiment [7]. Besides, the Potency in experiment [4] is 2.51 µM (active). In addition, the activity change, negative = inhibition in experiment [5] is 8.24% [at 8.39 µM].
With `COc1ccc(N=Nc2cc(C)c(N=Nc3ccc(S(=O)(=O)O)cc3)cc2OC)cc1`, the call in [1] and in experiment [8] was inactive. Further, the Potency in experiment [3] is 27.3 µM (active). Besides, the Potency entry in experiment [4], in experiment [6] and in [7] was “inactive” throughout.
`COc1ccc(OC)c(NC(=O)CC(C)=O)c1`: the call in [1], in experiment [8] and in experiment [9] was inactive. Besides, the Potency entry in experiment [3], in [4], in experiment [5], in experiment [6] and in [7] was “inactive” in each case.
With `Nc1cc(S(=O)(=O)O)ccc1S(=O)(=O)O`, the molecule was classed as inactive in [1], in experiment [8] and in experiment [9]. In addition, the Potency entry in experiment [3], in [5], in experiment [6] and in experiment [7] was “inactive” throughout.
Take `C1=CCC(c2ccccc2)CC1` (centres undefined): the molecule was classed as inactive in experiment [1], in experiment [8] and in experiment [9]. The Potency result in experiment [3], in experiment [4], in experiment [5], in experiment [6] and in [7] was “inactive” throughout.
Consider `CCCCCCCCCCCCCCCC(=O)NCCO`, for which the outcome in experiment [1], in experiment [8] and in [9] was inactive. The Potency entry in experiment [3], in experiment [4], in experiment [5], in experiment [6] and in [7] was “inactive” each time.
In the case of `CCCCC(CC)C(=O)OC(C)C` (centres undefined), the molecule was classed as inactive in [1]. In addition, the Potency result in experiment [3], in [4], in experiment [5], in experiment [6] and in experiment [7] was “inactive” in each case.
With `O=C(O)C(=O)Nc1cccc(-c2nn[nH]n2)c1`, the molecule was classed as inactive in experiment [1], in experiment [8] and in experiment [9]. The Potency result in experiment [3], in [4], in experiment [5], in experiment [6] and in experiment [7] was “inactive” each time.
In the case of `CCCCCCCC[Si](OCC)(OCC)OCC`, the molecule was called inactive in experiment [1]. The Potency entry in [3], in [4] and in experiment [5] was “inactive” throughout.
Regarding `C=C(C)C(=O)OCCCCCCOC(=O)C(=C)C`, the call in [1], in [8] and in experiment [9] was inactive. Besides, the Potency entry in experiment [3], in experiment [4], in experiment [5], in experiment [6] and in experiment [7] was “inactive” each time.
Turning to `CCC1Nc2cc(Cl)c(S(N)(=O)=O)cc2S(=O)(=O)N1` (centres undefined), the molecule was called inactive in experiment [1], in [8] and in experiment [9]. For the same molecule, the Potency result in [3], in [4], in [6] and in experiment [7] was “inactive” throughout.
Take `CCCCCC1CCCC(=O)O1` (centres undefined): the outcome in [1], in experiment [8] and in experiment [9] was inactive. Besides, the Potency entry in [3], in experiment [4] and in experiment [6] was “inactive” each time.
Turning to `CCCCCCCCCOCC1CO1` (centres undefined), the result in [1], in [8] and in experiment [9] was inactive. Moreover, the Potency entry in experiment [3], in [4], in experiment [6] and in experiment [7] was “inactive” each time.

The values are drawn from PubChem BioAssay (Tox21).
